# Reference: PMC7862700, “An all-to-all approach to the identification of sequence-specific readers for epigenetic DNA modifications on cytosine”
# Tests used:
# Assay in all cases: DAPPL (digital affinity profiling via proximity ligation, sequencing); 10 mM Tris-HCl pH 7.5, 50 mM NaCl, 1 mM DTT, 4% glycerol, room temperature, 30 min; GST-TFs on glutathione beads, 16-mer random dsDNA library, 0.1% formaldehyde crosslink after washing; high values mean tight binding
# [1] = molecular target: T1, FLI1 (Homo sapiens, UniProt Q01543 1-452); settings: protein: recombinant; tags: N-terminal GST; dsDNA, one strand shown
# T1 sequence: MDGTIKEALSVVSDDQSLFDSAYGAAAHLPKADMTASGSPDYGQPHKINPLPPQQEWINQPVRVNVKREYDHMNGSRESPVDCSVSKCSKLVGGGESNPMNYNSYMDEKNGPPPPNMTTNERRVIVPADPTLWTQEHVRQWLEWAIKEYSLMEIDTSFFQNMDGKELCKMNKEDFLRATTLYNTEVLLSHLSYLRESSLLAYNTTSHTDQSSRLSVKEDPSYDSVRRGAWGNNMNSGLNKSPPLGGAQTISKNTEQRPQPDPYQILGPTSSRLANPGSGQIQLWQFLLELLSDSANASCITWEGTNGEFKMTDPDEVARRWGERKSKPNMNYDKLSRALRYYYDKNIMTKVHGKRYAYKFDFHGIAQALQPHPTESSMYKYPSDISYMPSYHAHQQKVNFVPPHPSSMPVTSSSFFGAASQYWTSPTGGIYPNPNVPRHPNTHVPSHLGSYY
# How it was run: (§1)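 Pools of DNA-barcoded human transcription factors, expressed in yeast as GST fusions on glutathione beads and combined with a tag-only sample, were incubated with 200 nmole of a 16-mer random double-stranded DNA library. Incubation took 30 min at room temperature in Tris/NaCl/DTT/glycerol buffer and was followed by washing, 0.1% formaldehyde crosslinking, proximity ligation (BsaI/T4 ligase, 1 h, 37 °C), PCR amplification and sequencing on an Illumina NextSeq500. Binding signal is the ratio of a hexamer's read frequency for a factor to its frequency for the tag-only sample.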
# [2] = molecular target: T2, ELK1 (Homo sapiens, UniProt P19419 1-428); settings: protein: recombinant; tags: N-terminal GST; dsDNA, one strand shown
# T2 sequence: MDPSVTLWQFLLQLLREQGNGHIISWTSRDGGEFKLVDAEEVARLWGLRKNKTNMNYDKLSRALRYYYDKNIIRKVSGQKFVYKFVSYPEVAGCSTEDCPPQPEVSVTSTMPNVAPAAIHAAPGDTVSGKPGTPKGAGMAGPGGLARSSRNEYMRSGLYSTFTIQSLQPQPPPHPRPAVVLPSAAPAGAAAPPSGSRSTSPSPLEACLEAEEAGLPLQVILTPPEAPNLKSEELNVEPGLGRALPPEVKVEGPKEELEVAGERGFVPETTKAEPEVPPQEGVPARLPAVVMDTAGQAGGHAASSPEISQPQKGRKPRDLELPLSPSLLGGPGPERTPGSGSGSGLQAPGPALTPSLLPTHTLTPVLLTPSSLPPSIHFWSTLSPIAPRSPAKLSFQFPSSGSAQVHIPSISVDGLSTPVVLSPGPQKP
# How it was run: as §1
# [3] = molecular target: T3, GABPA (Homo sapiens, UniProt Q06546 1-454); settings: protein: recombinant; tags: N-terminal GST; dsDNA, one strand shown
# T3 sequence: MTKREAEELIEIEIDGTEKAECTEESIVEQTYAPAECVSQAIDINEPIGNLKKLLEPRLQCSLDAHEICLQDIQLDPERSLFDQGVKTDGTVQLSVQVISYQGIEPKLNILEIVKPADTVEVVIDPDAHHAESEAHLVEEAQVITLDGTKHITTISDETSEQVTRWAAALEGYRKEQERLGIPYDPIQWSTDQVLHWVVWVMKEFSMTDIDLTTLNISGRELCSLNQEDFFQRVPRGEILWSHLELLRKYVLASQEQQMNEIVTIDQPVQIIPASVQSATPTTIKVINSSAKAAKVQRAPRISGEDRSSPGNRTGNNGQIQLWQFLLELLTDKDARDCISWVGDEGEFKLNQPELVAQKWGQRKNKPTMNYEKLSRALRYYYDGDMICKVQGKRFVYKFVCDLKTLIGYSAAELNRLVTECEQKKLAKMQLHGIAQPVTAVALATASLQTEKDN
# How it was run: as §1
# [4] = molecular target: T4, ERG (Homo sapiens, UniProt P11308 1-479); settings: protein: recombinant; tags: N-terminal GST; dsDNA, one strand shown
# T4 sequence: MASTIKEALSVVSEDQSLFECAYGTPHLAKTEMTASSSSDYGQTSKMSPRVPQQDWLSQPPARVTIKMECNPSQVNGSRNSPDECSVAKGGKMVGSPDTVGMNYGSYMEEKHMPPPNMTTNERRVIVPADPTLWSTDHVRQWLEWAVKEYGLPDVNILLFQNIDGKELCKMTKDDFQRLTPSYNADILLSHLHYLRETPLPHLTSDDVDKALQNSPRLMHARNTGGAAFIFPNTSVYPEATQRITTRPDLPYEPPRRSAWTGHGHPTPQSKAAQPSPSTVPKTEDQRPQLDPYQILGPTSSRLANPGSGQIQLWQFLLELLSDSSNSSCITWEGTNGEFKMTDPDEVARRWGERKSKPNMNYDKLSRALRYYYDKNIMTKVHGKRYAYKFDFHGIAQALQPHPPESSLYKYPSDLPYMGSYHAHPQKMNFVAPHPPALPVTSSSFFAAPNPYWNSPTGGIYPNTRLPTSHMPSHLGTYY
# How it was run: as §1
# [5] = molecular target: ELF1 (Homo sapiens, UniProt P32519 1-619); settings: protein: recombinant; tags: N-terminal GST; dsDNA, one strand shown
# ELF1, sequence (P32519 whole entry): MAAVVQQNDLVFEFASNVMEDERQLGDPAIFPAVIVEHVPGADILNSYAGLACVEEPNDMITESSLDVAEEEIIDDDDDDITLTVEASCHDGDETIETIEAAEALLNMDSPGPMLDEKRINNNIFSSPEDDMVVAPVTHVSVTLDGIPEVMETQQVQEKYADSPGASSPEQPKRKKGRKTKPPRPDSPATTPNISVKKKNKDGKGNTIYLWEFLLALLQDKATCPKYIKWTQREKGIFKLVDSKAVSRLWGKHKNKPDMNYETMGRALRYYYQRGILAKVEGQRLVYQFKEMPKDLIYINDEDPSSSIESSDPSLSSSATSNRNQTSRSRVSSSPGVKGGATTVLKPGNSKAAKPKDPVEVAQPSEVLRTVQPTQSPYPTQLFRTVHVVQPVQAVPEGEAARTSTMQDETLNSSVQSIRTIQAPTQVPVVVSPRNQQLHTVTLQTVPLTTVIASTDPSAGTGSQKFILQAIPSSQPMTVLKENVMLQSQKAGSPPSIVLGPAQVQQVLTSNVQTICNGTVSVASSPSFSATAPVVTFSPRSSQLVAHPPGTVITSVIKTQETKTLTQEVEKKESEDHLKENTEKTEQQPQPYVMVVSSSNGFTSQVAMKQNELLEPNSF
# How it was run: as §1
# [6] = molecular target: T5, EHF (Homo sapiens, UniProt Q9NZC4 1-300); settings: protein: recombinant; tags: N-terminal GST; dsDNA, one strand shown
# T5 sequence: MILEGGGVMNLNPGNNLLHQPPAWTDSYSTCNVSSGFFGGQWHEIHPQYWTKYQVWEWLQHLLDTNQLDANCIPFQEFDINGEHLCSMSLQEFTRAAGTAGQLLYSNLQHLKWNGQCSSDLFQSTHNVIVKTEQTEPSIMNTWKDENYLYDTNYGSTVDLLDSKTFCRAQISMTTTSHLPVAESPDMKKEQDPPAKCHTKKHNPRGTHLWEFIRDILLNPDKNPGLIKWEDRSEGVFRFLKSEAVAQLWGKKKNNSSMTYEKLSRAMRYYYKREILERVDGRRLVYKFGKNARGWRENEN
# How it was run: as §1
# [7] = molecular target: SPI1 (Homo sapiens, UniProt P17947 1-270); settings: protein: recombinant; tags: N-terminal GST; dsDNA, one strand shown
# How it was run: as §1
# [8] = molecular target: SPIB (Homo sapiens, UniProt Q01892 1-262); settings: protein: recombinant; tags: N-terminal GST; dsDNA, one strand shown
# SPIB, sequence (Q01892 whole entry): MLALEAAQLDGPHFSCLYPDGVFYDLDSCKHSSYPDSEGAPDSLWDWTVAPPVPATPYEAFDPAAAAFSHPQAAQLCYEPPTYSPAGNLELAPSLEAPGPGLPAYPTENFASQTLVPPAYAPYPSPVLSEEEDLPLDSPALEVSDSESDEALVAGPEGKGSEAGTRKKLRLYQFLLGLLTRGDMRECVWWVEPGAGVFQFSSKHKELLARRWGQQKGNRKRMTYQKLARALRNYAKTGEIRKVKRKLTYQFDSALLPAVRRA
# How it was run: as §1
# [9] = molecular target: T6, ELK3 (Homo sapiens, UniProt P41970 1-407); settings: protein: recombinant; tags: N-terminal GST; dsDNA, one strand shown
# T6 sequence: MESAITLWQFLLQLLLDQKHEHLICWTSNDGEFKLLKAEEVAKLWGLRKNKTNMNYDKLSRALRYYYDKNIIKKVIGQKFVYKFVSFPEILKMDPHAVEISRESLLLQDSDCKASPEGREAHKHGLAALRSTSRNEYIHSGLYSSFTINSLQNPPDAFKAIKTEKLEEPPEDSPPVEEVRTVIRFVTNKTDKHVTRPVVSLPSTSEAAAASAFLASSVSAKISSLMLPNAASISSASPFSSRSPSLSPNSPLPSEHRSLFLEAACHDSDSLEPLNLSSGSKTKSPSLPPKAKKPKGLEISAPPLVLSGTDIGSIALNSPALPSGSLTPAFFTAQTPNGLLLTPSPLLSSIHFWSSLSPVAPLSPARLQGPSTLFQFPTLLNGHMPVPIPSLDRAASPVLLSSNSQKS
# How it was run: as §1
# [10] = molecular target: T7, FEV (Homo sapiens, UniProt Q99581 1-238); settings: protein: recombinant; tags: N-terminal GST; dsDNA, one strand shown
# T7 sequence: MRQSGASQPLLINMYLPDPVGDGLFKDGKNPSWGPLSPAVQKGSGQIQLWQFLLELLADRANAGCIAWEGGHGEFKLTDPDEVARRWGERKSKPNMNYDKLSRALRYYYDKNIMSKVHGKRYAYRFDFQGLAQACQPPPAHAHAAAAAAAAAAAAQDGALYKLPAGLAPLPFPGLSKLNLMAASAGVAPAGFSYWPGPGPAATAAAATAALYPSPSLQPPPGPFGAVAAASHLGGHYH
# How it was run: as §1
# [11] = molecular target: ETV5 (Homo sapiens, UniProt P41161 1-510); settings: protein: recombinant; tags: N-terminal GST; dsDNA, one strand shown
# ETV5, sequence (P41161 whole entry): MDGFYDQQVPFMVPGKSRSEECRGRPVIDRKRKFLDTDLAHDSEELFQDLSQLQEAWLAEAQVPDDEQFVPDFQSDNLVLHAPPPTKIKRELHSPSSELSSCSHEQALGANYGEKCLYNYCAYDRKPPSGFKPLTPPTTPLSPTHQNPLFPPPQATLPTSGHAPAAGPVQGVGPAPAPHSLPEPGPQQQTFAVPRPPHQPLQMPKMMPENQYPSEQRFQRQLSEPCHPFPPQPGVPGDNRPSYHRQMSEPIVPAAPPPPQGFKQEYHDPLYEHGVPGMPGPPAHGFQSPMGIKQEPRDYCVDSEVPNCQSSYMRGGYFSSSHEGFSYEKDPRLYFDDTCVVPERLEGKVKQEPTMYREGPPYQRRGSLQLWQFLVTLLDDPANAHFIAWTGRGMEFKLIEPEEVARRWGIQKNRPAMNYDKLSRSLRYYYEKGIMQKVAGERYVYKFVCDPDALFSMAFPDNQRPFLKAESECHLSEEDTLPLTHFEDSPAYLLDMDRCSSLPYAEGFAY
# How it was run: as §1
# [12] = molecular target: HSF1 (Homo sapiens, UniProt Q00613 1-529); settings: protein: recombinant; tags: N-terminal GST; chain copies: 3; dsDNA, one strand shown
# HSF1, sequence (Q00613 whole entry): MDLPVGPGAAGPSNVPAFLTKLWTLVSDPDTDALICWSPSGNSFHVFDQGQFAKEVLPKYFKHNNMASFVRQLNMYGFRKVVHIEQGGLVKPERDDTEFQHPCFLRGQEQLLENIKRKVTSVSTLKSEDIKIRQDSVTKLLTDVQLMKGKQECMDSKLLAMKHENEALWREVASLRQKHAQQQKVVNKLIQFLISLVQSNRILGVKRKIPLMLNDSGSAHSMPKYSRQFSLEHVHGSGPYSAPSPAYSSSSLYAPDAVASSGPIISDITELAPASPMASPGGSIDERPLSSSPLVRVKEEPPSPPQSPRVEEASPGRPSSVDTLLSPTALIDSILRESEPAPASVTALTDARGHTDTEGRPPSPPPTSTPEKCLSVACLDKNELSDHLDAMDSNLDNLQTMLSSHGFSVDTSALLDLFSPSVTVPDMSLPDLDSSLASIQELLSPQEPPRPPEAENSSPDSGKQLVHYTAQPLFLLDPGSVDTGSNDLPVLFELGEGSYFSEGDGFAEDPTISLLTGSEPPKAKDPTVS
# How it was run: as §1
# [13] = molecular target: T8, SPIC (Homo sapiens, UniProt Q8N5J4 1-248); settings: protein: recombinant; tags: N-terminal GST; dsDNA, one strand shown
# T8 sequence: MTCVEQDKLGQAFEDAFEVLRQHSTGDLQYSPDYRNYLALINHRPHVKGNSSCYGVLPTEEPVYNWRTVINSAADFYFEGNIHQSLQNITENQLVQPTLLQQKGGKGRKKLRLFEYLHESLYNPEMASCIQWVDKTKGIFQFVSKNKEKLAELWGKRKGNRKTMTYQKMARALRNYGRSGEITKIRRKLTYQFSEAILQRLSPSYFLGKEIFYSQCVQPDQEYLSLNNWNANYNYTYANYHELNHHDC
# How it was run: as §1
# [14] = molecular target: ELF4 (Homo sapiens, UniProt Q99607 1-663); settings: protein: recombinant; tags: N-terminal GST; dsDNA, one strand shown
# ELF4, sequence (Q99607 whole entry): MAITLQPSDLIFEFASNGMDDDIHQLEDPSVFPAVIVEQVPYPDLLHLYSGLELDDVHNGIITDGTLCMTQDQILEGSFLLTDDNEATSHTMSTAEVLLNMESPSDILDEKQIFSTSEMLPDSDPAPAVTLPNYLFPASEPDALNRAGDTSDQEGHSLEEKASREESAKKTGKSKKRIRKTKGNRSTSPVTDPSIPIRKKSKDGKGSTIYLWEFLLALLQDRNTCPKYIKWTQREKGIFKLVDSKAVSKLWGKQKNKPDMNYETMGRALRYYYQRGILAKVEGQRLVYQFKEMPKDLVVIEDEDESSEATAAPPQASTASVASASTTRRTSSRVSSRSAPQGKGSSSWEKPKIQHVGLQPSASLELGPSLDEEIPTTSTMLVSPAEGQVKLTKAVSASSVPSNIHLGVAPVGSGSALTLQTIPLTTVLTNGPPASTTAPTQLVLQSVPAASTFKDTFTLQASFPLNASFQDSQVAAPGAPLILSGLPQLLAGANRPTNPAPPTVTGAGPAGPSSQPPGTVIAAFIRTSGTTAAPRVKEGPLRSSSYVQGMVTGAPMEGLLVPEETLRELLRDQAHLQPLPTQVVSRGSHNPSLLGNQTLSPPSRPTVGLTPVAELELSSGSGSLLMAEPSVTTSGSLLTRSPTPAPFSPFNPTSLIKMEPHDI
# How it was run: as §1
# [15] = molecular target: T9, ELK4 (Homo sapiens, UniProt P28324-2 1-405); settings: protein: recombinant; tags: N-terminal GST; dsDNA, one strand shown
# T9 sequence: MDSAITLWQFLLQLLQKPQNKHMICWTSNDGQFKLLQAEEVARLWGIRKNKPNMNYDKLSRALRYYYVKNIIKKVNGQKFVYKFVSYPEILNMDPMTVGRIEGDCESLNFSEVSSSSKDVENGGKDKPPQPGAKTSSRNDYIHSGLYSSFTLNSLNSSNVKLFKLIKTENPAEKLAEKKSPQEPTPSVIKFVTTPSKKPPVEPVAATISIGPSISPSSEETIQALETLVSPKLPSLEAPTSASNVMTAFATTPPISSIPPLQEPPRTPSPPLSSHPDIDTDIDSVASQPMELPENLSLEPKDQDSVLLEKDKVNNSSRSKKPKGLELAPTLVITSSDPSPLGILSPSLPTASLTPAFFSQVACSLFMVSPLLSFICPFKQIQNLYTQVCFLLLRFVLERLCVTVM
# How it was run: as §1
# [16] = molecular target: T10, ETV2 (Homo sapiens, UniProt O00321 1-342); settings: protein: recombinant; tags: N-terminal GST; dsDNA, one strand shown
# T10 sequence: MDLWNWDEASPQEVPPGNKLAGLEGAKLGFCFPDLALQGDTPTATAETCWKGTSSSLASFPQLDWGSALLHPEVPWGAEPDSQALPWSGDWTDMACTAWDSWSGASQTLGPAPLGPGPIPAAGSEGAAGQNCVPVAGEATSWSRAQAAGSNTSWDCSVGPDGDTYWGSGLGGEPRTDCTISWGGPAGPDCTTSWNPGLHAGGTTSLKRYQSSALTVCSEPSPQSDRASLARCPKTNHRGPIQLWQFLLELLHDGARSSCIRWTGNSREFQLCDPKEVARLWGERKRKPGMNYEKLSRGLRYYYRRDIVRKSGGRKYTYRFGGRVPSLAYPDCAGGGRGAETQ
# How it was run: as §1
# [17] = molecular target: T11, ELF3 (Homo sapiens, UniProt P78545 1-371); settings: protein: recombinant; tags: N-terminal GST; dsDNA, one strand shown
# T11 sequence: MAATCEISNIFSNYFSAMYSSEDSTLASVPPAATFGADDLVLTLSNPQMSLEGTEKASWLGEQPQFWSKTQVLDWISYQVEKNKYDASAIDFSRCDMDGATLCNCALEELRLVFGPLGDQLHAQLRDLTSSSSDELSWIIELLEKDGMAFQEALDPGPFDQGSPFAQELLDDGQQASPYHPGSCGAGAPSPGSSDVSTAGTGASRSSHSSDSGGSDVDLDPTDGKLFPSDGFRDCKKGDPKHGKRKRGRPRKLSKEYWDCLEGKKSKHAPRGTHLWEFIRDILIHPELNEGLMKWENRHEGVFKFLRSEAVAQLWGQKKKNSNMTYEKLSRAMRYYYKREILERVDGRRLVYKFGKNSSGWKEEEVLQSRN
# How it was run: as §1
# [18] = molecular target: CRX (Homo sapiens, UniProt O43186 1-299); settings: protein: recombinant; tags: N-terminal GST; dsDNA, one strand shown
# CRX, sequence (O43186 whole entry): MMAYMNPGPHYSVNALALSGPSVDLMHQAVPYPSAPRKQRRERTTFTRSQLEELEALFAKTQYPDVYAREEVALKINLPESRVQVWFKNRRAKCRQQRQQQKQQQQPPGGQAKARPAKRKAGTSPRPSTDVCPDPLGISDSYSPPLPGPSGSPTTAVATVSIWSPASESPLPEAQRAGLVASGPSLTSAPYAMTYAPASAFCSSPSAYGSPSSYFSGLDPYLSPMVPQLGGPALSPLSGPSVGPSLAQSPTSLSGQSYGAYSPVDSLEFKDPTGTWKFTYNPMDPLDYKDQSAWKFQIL
# How it was run: as §1
# [19] = molecular target: ETV1 (Homo sapiens, UniProt P50549 1-477); settings: protein: recombinant; tags: N-terminal GST; dsDNA, one strand shown
# ETV1, sequence (P50549 whole entry): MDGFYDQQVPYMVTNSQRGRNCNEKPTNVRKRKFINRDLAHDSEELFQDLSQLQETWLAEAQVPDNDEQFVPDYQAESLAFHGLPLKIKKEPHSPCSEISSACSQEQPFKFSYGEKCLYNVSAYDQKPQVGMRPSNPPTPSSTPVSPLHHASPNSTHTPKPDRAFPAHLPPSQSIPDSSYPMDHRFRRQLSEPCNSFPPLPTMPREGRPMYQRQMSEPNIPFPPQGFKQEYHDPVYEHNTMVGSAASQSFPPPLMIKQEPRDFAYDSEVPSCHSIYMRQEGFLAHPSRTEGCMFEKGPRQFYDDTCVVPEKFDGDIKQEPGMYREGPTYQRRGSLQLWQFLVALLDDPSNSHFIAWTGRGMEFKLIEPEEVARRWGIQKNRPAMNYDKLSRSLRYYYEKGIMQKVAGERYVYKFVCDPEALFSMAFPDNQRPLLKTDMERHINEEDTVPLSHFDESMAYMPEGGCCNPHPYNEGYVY
# How it was run: as §1
sequence,measurement,setting,value
GTTAAT,binding signal,[1],"1.14 fold enrichment (6-mer frequency, TF over GST control)"
same,binding signal,[2],"1.19 fold enrichment (6-mer frequency, TF over GST control)"
same,binding signal,[3],"1.06 fold enrichment (6-mer frequency, TF over GST control)"
same,binding signal,[4],"1.1 fold enrichment (6-mer frequency, TF over GST control)"
same,binding signal,[5],"1.03 fold enrichment (6-mer frequency, TF over GST control)"
same,binding signal,[6],"1.16 fold enrichment (6-mer frequency, TF over GST control)"
same,binding signal,[7],"1.1 fold enrichment (6-mer frequency, TF over GST control)"
same,binding signal,[8],"1.15 fold enrichment (6-mer frequency, TF over GST control)"
same,binding signal,[9],"1.12 fold enrichment (6-mer frequency, TF over GST control)"
same,binding signal,[10],"1.08 fold enrichment (6-mer frequency, TF over GST control)"
same,binding signal,[11],"1.17 fold enrichment (6-mer frequency, TF over GST control)"
same,binding signal,[12],"1.6 fold enrichment (6-mer frequency, TF over GST control)"
same,binding signal,[13],"1.11 fold enrichment (6-mer frequency, TF over GST control)"
same,binding signal,[14],"1.14 fold enrichment (6-mer frequency, TF over GST control)"
same,binding signal,[15],"1.05 fold enrichment (6-mer frequency, TF over GST control)"
same,binding signal,[16],"1.18 fold enrichment (6-mer frequency, TF over GST control)"
same,binding signal,[17],"1.09 fold enrichment (6-mer frequency, TF over GST control)"
same,binding signal,[18],"2.41 fold enrichment (6-mer frequency, TF over GST control)"
same,binding signal,[19],"1 fold enrichment (6-mer frequency, TF over GST control)"
